Test results: PubChem BioAssay (Tox21)
Inconclusive results are not listed. Where a call stands in place of a potency, no number is given. The source made the active and inactive calls. Unless noted, calls come from the whole dose curve; as a rule, active = well fitted curve in the direction sought with a large enough effect in the repeat runs; inconclusive = weak or mixed curves; inactive = no such curve, though single readings can be large; an effect the other way counts as inactive or inconclusive.

Columns and labels:
[1] = qHTS assay to identify small molecule agonists of the vitamin D receptor (VDR) signaling pathway - cell viability counter screen (AID 743224); note: series mostly up to about 63 µM; nearly all actives have a fitted effect of over 50% in size
Summary of the method: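 VDR-bla cells, 4 h after plating, exposed to compounds for 16 h at 37C; viability then read in the same wells as CellTiter-Glo luminescence after 30 min at room temperature, following the bla FRET read.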

[2] = qHTS assay to identify small molecule antagonists of the vitamin D receptor (VDR) signaling pathway - cell viability counter screen (AID 743225); note: nearly all actives have a fitted effect of over 50% in size
Summary of the method: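 Cells (VDR-UAS-bla HEK 293T) are plated, rested 4 h at 37C, dosed with compound and 3 nM final 1-alpha,25-dihydroxy vitamin D3, and incubated 16 h. Viability is taken from CellTiter-Glo luminescence in the reporter wells.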

[3] = qHTS assay to identify small molecule agonists of the NFkB signaling pathway - cell viability counter screen (AID 1159515; calls by dose curve; note: series mostly up to about 61 µM; nearly all actives have a fitted effect of over 55% in size)
Summary of the method: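 NFkB-bla ME-180 cells, 2,000/well, plated overnight at 37 C; compound added for 5 hr at 37 C. Viability read in the same wells as the bla reporter, by CellTiter-Glo luminescence after 30 min at room temperature.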

[4] = qHTS assay to identify small molecule agonists of the endoplasmic reticulum stress response signaling pathway (AID 1159516; active = well fitted activation curve with a large enough effect in the signal ratio in the repeat runs, not every such curve was filed as active; the % refers to the signal ratio)
Summary of the method: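 CellSensor ESRE-bla HeLa cells, 1,500 per well, plated overnight, then exposed to compounds for 5 hr at 37 C. Beta-lactamase reporter read with LiveBLAzer B/G FRET substrate after 2 hr at room temperature, 405 nm excitation, 460 and 530 nm emission.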

[5] = qHTS assay to identify small molecule agonists of the endoplasmic reticulum stress response signaling pathway - cell viability counter screen (AID 1159517; calls by dose curve;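 note: HeLa cells carrying an ER stress response element beta-lactamase reporter; series mostly up to about 61 µM; nearly all actives have a fitted effect of over 50% in size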)
Summary of the method: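 HeLa cells carrying an ESRE-driven beta-lactamase reporter receive compound for 5 hr at 37 C. Cell viability is then gauged with CellTiter-Glo by luminescence, 30 min at room temperature.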

[6] = qHTS assay to identify small molecule antagonists of the retinoid-related orphan receptor gamma (ROR-gamma) signaling pathway - cell viability counter screen (AID 1159520); note: nearly all actives have a fitted effect of over 50% in size; note: potency is the fitted concentration of half-maximal effect
Summary of the method: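 Cytotoxicity was read from cellular ATP (CellTiter-Glo luminescence) after 16 hr at 37 C with 1 uM doxycycline induction. The inducer was added 2 hr after compound transfer to Tet-on ROR gamma CHO cells.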

[7] = molecular target: Nuclear receptor ROR-gamma (Homo sapiens) (UniProt P51449); experiment: qHTS assay to identify small molecule antagonists of the retinoid-related orphan receptor gamma (ROR-gamma) signaling pathway (AID 1159521; note: nearly all actives have a fitted effect of over 50% in size; note: potency is the fitted concentration of half-maximal effect)
Summary of the method: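 RORγ antagonism is scored from reduced reporter luminescence in Tet-on CHO cells. Induction used 1 uM final doxycycline hyclate for 16 h at 37 C, following a 2 h compound exposure.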

[8] = qHTS assay to identify small molecule agonists of the AP-1 signaling pathway - cell viability counter screen (AID 1159525; calls by dose curve; note: nearly all actives have a fitted effect of over 55% in size)
Summary of the method: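 Luminescent ATP readout (Cell Titer Glo, 30 min RT), normalised to DMSO and tetra n-octyl ammonium bromide controls. Cells were ME-180 AP-1-bla in 0.5% dialyzed FBS Opti-MEM, with a 5 h, 37 °C compound exposure.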

[9] = molecular target: Retinoic acid receptor RXR-alpha (Homo sapiens) (UniProt P19793); experiment: qHTS assay to identify small molecule agonists of the RXR signaling pathway (AID 1159527; calls by dose curve; note: nearly all actives have a fitted effect of over 35% in size)
Sequence of Retinoic acid receptor RXR-alpha (Homo sapiens) (P19793 whole entry, looked up): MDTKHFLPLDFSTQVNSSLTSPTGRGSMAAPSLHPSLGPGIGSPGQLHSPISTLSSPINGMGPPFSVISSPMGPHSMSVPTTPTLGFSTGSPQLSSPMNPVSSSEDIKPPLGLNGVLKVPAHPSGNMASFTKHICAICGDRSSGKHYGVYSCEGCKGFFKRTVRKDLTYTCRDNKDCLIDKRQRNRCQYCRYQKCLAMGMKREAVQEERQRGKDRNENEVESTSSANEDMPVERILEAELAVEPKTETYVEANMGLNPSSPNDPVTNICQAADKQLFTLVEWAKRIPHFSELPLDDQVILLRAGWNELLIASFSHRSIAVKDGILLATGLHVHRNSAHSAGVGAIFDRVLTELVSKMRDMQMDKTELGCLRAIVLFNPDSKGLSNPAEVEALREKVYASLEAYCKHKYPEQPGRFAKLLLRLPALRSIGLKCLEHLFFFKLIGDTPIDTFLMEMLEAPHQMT
Summary of the method: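 qHTS of the Tox21 10K library in GeneBLAzer RXR-alpha HEK 293T cells carrying a beta-lactamase reporter […]; 16 hr treatment, 9-cis retinoic acid as agonist control, FRET read-out.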

[10] = qHTS assay to identify small molecule agonists of the AP-1 signaling pathway (AID 1159526; calls by dose curve)

Row | SMILES | Potency [1] | Potency [2] | Potency [3] | Potency [4] | outcome [5] | Potency [6] | Potency [7] | Potency [8] | Potency [9] | Potency [10]
1 | OC(CCN1CCCCC1)(c1ccccc1)C1CCCCC1 (centres undefined) | inactive | inactive | inactive | inactive | inactive | inactive | inactive | inactive | – | –
2 | C=CC(=O)OCCOC(=O)CCC(=O)O | inactive | inactive | inactive | inactive | inactive | inactive | inactive | inactive | inactive | –
3 | CCN(CC)C(C)CN1c2ccccc2Sc2ccccc21 (centres undefined) | inactive | inactive | inactive | inactive | inactive | inactive | inactive | inactive | – | –
4 | Cc1cc(O)ccc1N | – | inactive | inactive | inactive | inactive | 54.8 µM (active) | 24.5 µM (active) | inactive | – | –
5 | CC(=O)CC(=O)c1ccccc1 | inactive | inactive | inactive | inactive | inactive | inactive | 6.9 µM (active) | inactive | – | –
6 | O=C(O)Cn1c(C(=O)Nc2nc(-c3ccccc3Cl)cs2)cc2ccccc21 | inactive | inactive | inactive | inactive | inactive | inactive | inactive | inactive | – | –
7 | C=C(C)C(=O)OCCOc1ccccc1 | – | inactive | inactive | inactive | inactive | inactive | inactive | inactive | – | –
8 | O=S1(=O)c2cccc3cccc(c23)N1CCCN1CCN(c2ccc(F)cc2)CC1 | inactive | inactive | inactive | inactive | inactive | inactive | inactive | inactive | – | –
9 | CC1(C)CCC(C)(C)c2cc(NC(=O)c3ccc(C(=O)O)cc3)ccc21 | inactive | inactive | inactive | inactive | inactive | inactive | 26.6 µM (active) | inactive | – | –
10 | CN(C(=O)CCCOc1ccc2[nH]c(=O)ccc2c1)C1CCCCC1 | inactive | inactive | inactive | inactive | inactive | inactive | inactive | inactive | – | –
11 | C=CC(C)(CCC=C(C)C)OC(=O)c1ccccc1 (centres undefined) | inactive | – | inactive | inactive | inactive | inactive | inactive | inactive | – | –
12 | COc1ccc([C@@H]2Sc3ccccc3N(CCN(C)C)C(=O)[C@@H]2OC(C)=O)cc1 | inactive | – | inactive | inactive | inactive | inactive | inactive | – | – | inactive
13 | CCCCCC/C=C/C=O | inactive | inactive | inactive | inactive | inactive | inactive | inactive | inactive | – | –
14 | NCCCN(CCO)CCO | inactive | inactive | inactive | inactive | inactive | inactive | inactive | inactive | – | –
15 | Oc1ccc2c(c1)OCO2 | inactive | inactive | inactive | inactive | inactive | inactive | inactive | – | – | inactive
16 | CC(C)c1cccc(C(C)C)c1NC(=O)NS(=O)(=O)c1cc(C(C)(C)O)co1 | inactive | inactive | inactive | inactive | inactive | inactive | inactive | inactive | – | –
17 | Nc1ccc(C(=O)Nc2ccccc2N)cc1 | inactive | inactive | inactive | inactive | inactive | inactive | – | inactive | – | inactive
18 | CC(C)NCC(O)COc1ccc(CC(N)=O)cc1 (centres undefined) | inactive | inactive | inactive | inactive | inactive | inactive | inactive | – | – | inactive
19 | CN(C)CCCNCCCN | inactive | inactive | inactive | inactive | inactive | inactive | inactive | – | – | inactive
